The supplement of paper PMC12067093, “Discovery and optimisation of a covalent ligand for TRIM25 and its application to targeted protein ubiquitination” (Chemical Science, 2025)
About 21,000 targets were measured; listed, in parts, are those with the largest changes and a random draw of the rest.

Compound: Cc1cc(ccc1-c1ccccc1)C(=O)N1CCCN(CC1)C(=O)CCl [compound 10]
Experiment: probe-labelled cysteine peptide fold change vs DMSO (competition) (log2 fold change); higher = less target engagement (more negative = stronger competition)
Conditions: THP-1, incubation time: 4 h
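Also: competitive profiling in live THP-1 cells: cysteine peptides tagged with an iodoacetamide desthiobiotin (IA-DTB) probe, intensity after compound treatment relative to DMSO-treated cells.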

Sequence of UniProt P48739 (P48739 whole entry): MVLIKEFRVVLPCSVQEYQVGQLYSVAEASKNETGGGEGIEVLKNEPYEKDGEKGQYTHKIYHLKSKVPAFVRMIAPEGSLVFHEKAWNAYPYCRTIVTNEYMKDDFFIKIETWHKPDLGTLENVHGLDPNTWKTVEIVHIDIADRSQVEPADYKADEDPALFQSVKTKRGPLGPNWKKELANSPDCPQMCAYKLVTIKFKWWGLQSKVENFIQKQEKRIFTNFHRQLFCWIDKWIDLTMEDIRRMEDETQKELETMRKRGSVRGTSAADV
Sequence of UniProt Q86YH6 (Q86YH6 whole entry): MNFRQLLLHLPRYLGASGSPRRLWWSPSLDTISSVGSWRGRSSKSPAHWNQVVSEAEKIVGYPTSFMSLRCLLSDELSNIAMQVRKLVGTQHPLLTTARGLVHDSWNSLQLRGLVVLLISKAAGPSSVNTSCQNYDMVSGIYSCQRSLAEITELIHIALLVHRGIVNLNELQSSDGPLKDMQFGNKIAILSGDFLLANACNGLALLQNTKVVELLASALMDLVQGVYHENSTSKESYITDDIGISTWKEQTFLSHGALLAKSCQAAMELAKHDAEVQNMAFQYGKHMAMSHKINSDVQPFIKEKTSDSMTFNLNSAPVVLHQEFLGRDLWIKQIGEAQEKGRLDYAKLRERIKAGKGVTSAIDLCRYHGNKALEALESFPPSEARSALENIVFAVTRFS
Sequence of UniProt Q9UP65 (Q9UP65 whole entry): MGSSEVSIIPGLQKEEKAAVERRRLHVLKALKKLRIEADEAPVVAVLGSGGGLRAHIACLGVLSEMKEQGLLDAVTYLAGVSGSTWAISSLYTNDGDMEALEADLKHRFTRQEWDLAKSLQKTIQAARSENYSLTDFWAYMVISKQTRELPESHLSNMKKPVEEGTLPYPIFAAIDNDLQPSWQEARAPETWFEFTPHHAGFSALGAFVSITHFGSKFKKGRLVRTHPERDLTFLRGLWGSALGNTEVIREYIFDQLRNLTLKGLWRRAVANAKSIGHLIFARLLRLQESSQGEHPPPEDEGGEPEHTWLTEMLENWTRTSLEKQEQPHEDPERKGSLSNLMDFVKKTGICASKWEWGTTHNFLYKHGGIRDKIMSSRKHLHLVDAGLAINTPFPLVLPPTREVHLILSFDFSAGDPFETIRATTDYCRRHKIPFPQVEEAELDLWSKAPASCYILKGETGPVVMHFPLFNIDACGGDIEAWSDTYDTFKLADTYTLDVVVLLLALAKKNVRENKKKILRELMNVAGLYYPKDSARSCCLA
Sequence of UniProt P60510 (P60510 whole entry, looked up): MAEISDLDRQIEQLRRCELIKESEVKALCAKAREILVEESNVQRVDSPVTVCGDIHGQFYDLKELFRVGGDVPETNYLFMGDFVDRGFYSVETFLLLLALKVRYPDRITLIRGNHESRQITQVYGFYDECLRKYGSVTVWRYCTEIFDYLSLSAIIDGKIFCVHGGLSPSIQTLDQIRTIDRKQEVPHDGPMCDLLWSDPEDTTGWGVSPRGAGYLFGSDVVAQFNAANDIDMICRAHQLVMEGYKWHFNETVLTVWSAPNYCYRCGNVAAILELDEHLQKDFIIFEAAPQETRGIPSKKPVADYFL
Sequence of UniProt Q07864 (Q07864 whole entry, looked up): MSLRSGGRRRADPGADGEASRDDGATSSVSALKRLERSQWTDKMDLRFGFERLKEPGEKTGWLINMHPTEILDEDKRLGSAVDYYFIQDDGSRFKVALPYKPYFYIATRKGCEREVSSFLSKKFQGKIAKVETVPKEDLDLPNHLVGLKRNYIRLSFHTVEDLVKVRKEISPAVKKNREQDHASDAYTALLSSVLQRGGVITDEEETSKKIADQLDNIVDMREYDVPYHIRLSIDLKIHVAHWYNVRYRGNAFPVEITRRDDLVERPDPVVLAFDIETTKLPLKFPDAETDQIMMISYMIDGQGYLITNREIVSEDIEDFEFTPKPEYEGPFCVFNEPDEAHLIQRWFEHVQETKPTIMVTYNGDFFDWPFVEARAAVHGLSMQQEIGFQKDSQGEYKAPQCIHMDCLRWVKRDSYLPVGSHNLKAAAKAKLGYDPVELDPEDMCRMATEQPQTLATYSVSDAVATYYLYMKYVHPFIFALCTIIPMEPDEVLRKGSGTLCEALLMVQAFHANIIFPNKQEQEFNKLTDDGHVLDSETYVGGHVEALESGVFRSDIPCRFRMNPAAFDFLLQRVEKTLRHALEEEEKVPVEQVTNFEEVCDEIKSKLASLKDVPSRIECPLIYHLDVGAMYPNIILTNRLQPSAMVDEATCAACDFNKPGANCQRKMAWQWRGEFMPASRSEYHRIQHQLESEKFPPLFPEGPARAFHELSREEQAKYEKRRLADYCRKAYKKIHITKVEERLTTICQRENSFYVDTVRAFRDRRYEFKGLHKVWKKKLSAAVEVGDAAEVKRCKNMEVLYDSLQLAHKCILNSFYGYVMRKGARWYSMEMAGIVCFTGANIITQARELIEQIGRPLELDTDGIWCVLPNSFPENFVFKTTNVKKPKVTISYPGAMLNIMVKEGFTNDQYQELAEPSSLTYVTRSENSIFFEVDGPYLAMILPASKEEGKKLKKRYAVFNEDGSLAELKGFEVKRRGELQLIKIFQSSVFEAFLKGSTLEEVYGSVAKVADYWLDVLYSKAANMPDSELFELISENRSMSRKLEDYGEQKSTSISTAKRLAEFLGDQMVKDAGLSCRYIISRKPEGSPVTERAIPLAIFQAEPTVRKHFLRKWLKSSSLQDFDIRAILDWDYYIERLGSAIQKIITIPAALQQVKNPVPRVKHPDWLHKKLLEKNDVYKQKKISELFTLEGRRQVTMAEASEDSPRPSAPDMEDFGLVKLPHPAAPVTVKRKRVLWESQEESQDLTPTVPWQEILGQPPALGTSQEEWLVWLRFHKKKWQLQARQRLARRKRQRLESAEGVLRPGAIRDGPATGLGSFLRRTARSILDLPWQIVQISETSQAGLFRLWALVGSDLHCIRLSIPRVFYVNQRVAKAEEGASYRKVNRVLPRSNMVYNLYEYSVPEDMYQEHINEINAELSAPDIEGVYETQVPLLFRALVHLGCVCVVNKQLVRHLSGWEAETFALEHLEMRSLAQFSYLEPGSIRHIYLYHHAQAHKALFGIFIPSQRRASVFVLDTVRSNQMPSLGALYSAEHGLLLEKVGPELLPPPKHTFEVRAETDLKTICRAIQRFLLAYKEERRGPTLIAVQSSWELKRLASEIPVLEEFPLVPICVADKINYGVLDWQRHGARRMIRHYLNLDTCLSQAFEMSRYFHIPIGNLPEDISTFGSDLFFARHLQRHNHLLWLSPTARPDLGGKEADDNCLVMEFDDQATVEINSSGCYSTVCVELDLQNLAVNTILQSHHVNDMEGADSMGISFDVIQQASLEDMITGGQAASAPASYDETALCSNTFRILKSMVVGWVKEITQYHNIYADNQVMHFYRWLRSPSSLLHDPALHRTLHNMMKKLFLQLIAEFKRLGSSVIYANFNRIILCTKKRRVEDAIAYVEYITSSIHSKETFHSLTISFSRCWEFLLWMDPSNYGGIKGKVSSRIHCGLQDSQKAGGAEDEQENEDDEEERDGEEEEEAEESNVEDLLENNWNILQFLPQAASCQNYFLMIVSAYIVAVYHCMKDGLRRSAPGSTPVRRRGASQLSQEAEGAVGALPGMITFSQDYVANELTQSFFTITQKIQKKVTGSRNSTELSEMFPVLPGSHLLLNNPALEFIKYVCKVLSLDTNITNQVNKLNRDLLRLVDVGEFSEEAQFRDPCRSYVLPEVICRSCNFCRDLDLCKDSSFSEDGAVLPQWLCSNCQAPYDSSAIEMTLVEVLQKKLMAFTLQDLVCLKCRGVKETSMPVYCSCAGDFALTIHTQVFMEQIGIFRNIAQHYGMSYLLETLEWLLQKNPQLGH
Sequence of UniProt Q8NHP8 (Q8NHP8 whole entry, looked up): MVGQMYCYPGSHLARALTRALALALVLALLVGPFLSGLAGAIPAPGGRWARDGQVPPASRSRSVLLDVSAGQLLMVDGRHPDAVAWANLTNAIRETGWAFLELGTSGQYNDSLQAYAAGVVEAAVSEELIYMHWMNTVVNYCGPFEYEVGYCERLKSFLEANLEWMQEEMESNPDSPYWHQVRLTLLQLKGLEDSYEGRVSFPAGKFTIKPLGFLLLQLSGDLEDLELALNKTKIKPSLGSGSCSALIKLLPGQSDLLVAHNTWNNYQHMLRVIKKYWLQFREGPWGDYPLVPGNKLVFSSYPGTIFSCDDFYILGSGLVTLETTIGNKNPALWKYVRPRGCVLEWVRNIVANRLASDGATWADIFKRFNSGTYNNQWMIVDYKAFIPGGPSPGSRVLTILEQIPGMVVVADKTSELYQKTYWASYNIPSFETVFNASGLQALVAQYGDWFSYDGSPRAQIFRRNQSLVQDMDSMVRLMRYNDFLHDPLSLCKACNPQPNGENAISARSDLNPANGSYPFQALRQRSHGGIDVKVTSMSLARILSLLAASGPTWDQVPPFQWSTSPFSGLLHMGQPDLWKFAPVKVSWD
Sequence of UniProt P07737 (P07737 whole entry, looked up): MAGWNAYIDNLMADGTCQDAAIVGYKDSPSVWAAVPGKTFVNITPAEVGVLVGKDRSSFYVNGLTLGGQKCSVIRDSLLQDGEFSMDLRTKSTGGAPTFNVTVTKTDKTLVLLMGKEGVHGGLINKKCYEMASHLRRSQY
Sequence of UniProt P00558 (P00558 whole entry, looked up): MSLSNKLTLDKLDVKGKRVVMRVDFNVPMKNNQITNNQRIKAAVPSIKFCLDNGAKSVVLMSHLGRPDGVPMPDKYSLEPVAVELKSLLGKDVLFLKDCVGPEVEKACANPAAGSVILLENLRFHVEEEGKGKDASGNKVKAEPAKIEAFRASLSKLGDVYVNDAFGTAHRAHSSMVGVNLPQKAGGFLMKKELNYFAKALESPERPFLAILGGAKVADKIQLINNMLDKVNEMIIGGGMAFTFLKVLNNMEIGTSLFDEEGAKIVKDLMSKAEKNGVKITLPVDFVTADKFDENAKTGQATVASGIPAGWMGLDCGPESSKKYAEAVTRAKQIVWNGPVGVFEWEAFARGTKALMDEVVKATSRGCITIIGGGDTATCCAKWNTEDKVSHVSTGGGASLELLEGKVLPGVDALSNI

Target	probe-labelled cysteine peptide fold change (10 µM)	probe-labelled cysteine peptide fold change (50 µM)
PDSS2_Q86YH6_71_CLLSDELSNIAMQVR (UniProt Q86YH6)	-0.424	-2.09
POLE_Q07864_600_HALEEEEKVPVEQVTNFEEVCDEIK (UniProt Q07864)	-0.247	-1.05
PFN1_P07737_128_KCYEMASHLRR (UniProt P07737)	-0.531	-0.695
PGK1_P00558_316_TGQATVASGIPAGWMGLDCGPESSK (UniProt P00558)	-0.217	0.0673
PIBF1_Q8WXW3_334_CAHEEDRLER (UniProt Q8WXW3)	0.47	1.41
PPA1_Q15181_114_HTGCCGDNDPIDVCEIGSK (UniProt Q15181)	0.105	0.181
PPP4C_P60510_193_KQEVPHDGPMCDLLWSDPEDTTGWGVSPR (UniProt P60510)	-0.0839	-0.279
PCDH17_O14917_335_DLGPNPIPAHCK (UniProt O14917)	-0.0867	-0.403
POP1_Q99575_745_RSEVPCAPMPK (UniProt Q99575)	-0.238	-0.307
PHGDH_O43175_18_VLISDSLDPCCR (UniProt O43175)	-0.444	-0.677
PDIA4_P13667_91+94_DTVLLEFYAPWCGHCK (UniProt P13667)	-0.227	-1.17
PATZ1_Q9HBE1_610_KYPCPECGSFFR (UniProt Q9HBE1)	0.149	0.151
PLA2G4C_Q9UP65_351_KTGICASK (UniProt Q9UP65)	-0.289	-1.38
PLCG2_P16885_791_SDELSFCR (UniProt P16885)	-0.0321	-0.0713
PML_P29590_479+484_CSQTQCPR (UniProt P29590)	-0.494	-1.17
PECAM1_P16284_109_CTVIVNNK (UniProt P16284)	0.0288	0.348
PITPNB_P48739_13_VVLPCSVQEYQVGQLYSVAEASK (UniProt P48739)	-0.0113	0.103
PPP5D1_E7EU14_47_YQECNK<|>PPP5C_P53041_139_YQECNK (UniProt P53041+E7EU14)	0.0409	-0.0811
PELP1_Q8IZL8_71_SAPHLPGLMCLLR (UniProt Q8IZL8)	-1.13	-0.883
PHKA1_P46020_238_GGPQSVIHVLADEVQHCQSILNSLLPR (UniProt P46020)	0.143	-0.161
PIK3C2A_O00443_541_HLYQIEKPCK (UniProt O00443)	-0.457	-1.29
PLXNB2_O15031_1149_TLTETDLYCEPPEVQPPPK (UniProt O15031)	-0.174	-0.00622
POLR2A_P24928_451_HMCDGDIVIFNR (UniProt P24928)	-0.0734	-0.107
PLBD2_Q8NHP8_492_YNDFLHDPLSLCK (UniProt Q8NHP8)	0.0964	-0.267
